A selection: hits, their analogues and other compounds. The true share with any hit is near 1.7%.
BH1578 lux ind – inducers of Vibrio cholerae quorum light production without autoinducers | V. cholerae BH1578 lux reporter, luminescence, 6 h | activation, % at 18.7 µM | 0.16% of 350,000 active | AID 588436; in the data active = activation mostly above about 9.7%, no sharp cut-off; inconclusive = no clear call, values can overlap the other calls; inactive = mostly below about 3.7%
3CLpro inhibitor – SARS-CoV 3CLpro protease inhibition; 0.14% of 290,000 active; inhibition, % at 6 µM; P0C6X7; recombinant SARS-CoV 3CLpro, quenched FRET peptide cleavage; in the data active = inhibition above about 12%
PfHsp40 rescue – restores yeast growth despite PfHsp40 toxicity; growth rescue, % at 12.5 µM; S. cerevisiae expressing PfHsp40, growth rescue, ATP luminescence; 0.68% of 340,000 active; in the data active = growth rescue above about 28%, passing the limit was not always enough; inconclusive = no clear call, values can overlap the other calls;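 also: yeast W303a lacking pdr1 and pdr3 grown in galactose medium; growth measured after three days at 30 °C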
MazEF act – MazEF (E. coli) toxin RNase activation | FAM/BHQ RNA-DNA oligo cleavage fluorescence, 5 h | 0.32% of 350,000 active | P0AE70 | activation, % at 20 µM; in the data active = activation above about 50%
Target sequence (P0AE70 whole entry, looked up): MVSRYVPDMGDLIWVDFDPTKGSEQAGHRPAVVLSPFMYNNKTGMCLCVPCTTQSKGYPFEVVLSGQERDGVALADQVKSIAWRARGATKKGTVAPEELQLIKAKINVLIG
BJeLR lethal – BJeLR cell viability loss; BJeLR (HRASV12) viability, CellTiter-Glo ATP luminescence, 48 h; inhibition, % (test concentration not listed); 0.17% of 300,000 active; AID 1554; in the data active = inhibition above about 50%; inconclusive = no clear call, values can overlap the other calls
VHR inh abs – blocks human VHR1 dual specificity phosphatase. P51452. recombinant VHR phosphatase, pNPP absorbance. inhibition, % at 13.3 µM. AID 1654. 0.52% of 290,000 active; in the data active = inhibition above about 50%
Target sequence (P51452 whole entry, looked up): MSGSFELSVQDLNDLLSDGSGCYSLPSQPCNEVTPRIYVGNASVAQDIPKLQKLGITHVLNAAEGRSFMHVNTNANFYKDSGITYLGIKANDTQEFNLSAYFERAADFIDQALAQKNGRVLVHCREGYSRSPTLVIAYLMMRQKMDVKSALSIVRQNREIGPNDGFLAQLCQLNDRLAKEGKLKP
Hits are given with their value.

How did Cc1[nH]n(-c2ccccc2)c(=O)c1N=Nc1nccs1 do in these assays?
BH1578 lux ind: inactive; 3CLpro inhibitor: inactive; PfHsp40 rescue: 35.7; MazEF act: inactive; BJeLR lethal: inactive; VHR inh abs: inactive

Results for Cc1cc(C)cc(OCC(=O)NNC(=S)NC(=O)C2CC2)c1 ?
BH1578 lux ind: inactive; 3CLpro inhibitor: inactive; PfHsp40 rescue: 112; MazEF act: inactive; BJeLR lethal: inactive; VHR inh abs: inactive

How did N/C(=N\OC(=O)c1ccccc1Br)c1cccc([N+](=O)[O-])c1 do in these assays?
BH1578 lux ind: inactive; 3CLpro inhibitor: inactive; PfHsp40 rescue: inactive; MazEF act: inactive; BJeLR lethal: inactive; VHR inh abs: inactive

Results for COc1ccc2nc3oc(C(=O)NCCCOC(C)C)cc3cc2c1 ?
BH1578 lux ind: inactive; 3CLpro inhibitor: inactive; PfHsp40 rescue: inactive; MazEF act: inactive; BJeLR lethal: inactive; VHR inh abs: inactive

Results for Cc1cnc(C(=O)OCC(=O)NCc2cccc(Cl)c2)cn1 ?
BH1578 lux ind: inactive; PfHsp40 rescue: inactive; MazEF act: inactive

What do the screens show for `Cc1ccc(N(C(=O)CCl)C(C(=O)NC2CCCCC2)c2cccnc2)cc1C` (configuration not stated)?
3CLpro inhibitor: inactive; MazEF act: inactive; BJeLR lethal: 101; VHR inh abs: inactive

What do the screens show for `O=c1c2ccccc2nc(/C=C/c2ccc([N+](=O)[O-])cc2)n1CCCO`?
BH1578 lux ind: inactive; 3CLpro inhibitor: inactive; PfHsp40 rescue: inactive; MazEF act: inactive; BJeLR lethal: inactive; VHR inh abs: inactive

How did CCOC(=O)C1=C(C)N(CCCCCC(=O)O)C(=O)NC1c1ccc([N+](=O)[O-])cc1 (configuration not stated) do in these assays?
BH1578 lux ind: inactive; 3CLpro inhibitor: inactive; PfHsp40 rescue: inactive; MazEF act: inactive; BJeLR lethal: inactive; VHR inh abs: 51.5

What do the screens show for `O=C1c2ccccc2C2=Nc3ccccc3SC(c3cccc(F)c3)C12` (configuration not stated)?
BH1578 lux ind: inactive; 3CLpro inhibitor: inactive; PfHsp40 rescue: 281.4; MazEF act: inactive; BJeLR lethal: inactive; VHR inh abs: inactive

Results for O=C(/C=C/c1cccc(C(F)(F)F)c1)Nc1cccc(C(F)(F)F)c1 ?
BH1578 lux ind: inactive; 3CLpro inhibitor: inactive; PfHsp40 rescue: 83; MazEF act: inactive; BJeLR lethal: inactive; VHR inh abs: inactive

How did O=C(NCC(=O)N(c1ccccc1)C(C(=O)NC1CCCC1)c1cccnc1)c1cccs1 (configuration not stated) do in these assays?
BH1578 lux ind: inactive; 3CLpro inhibitor: inactive; PfHsp40 rescue: inactive; MazEF act: inactive; BJeLR lethal: inactive; VHR inh abs: 53

Results for CCCS(=O)(=O)n1nc(-c2ccccc2)cc1N ?
BH1578 lux ind: inactive; 3CLpro inhibitor: inactive; PfHsp40 rescue: inactive; MazEF act: inactive; BJeLR lethal: inactive; VHR inh abs: 54

Results for CCCn1c(SCC(=O)Nc2nc3ccccc3s2)nc2c1c(=O)n(C)c(=O)n2C ?
BH1578 lux ind: inactive; 3CLpro inhibitor: inactive; PfHsp40 rescue: inactive; MazEF act: 67; BJeLR lethal: inactive; VHR inh abs: inactive

How did C(=N\N1CCN(c2ccccc2)CC1)/c1ccccc1 do in these assays?
BH1578 lux ind: inactive; 3CLpro inhibitor: inactive; PfHsp40 rescue: inactive; MazEF act: inactive; BJeLR lethal: inactive; VHR inh abs: inactive

How did CCOC(=O)[C@@H](NC(=O)CC[C@H]1O[C@@H](n2cc(C)c(=O)[nH]c2=O)C[C@@H]1O)C(C)C do in these assays?
BH1578 lux ind: inactive; MazEF act: inactive

Results for COCCCNC(=O)CC1C[C@H](C(=O)N2CCOCC2)[C@@]2(CCC3CCCC3)c3[nH]c4ccc(OC)cc4c3CCN2C1=O (some centres not stated) ?
BH1578 lux ind: inactive; PfHsp40 rescue: inactive; MazEF act: inactive

What do the screens show for `O=C(CSc1nc2cc(Cl)c(Cl)cc2[nH]1)c1ccc2c(c1)OCO2`?
BH1578 lux ind: inactive; 3CLpro inhibitor: inactive; PfHsp40 rescue: inactive; MazEF act: 50.7; BJeLR lethal: inactive; VHR inh abs: inactive

How did Cc1ccc(S(=O)(=O)NC2CC3CCC2C3)cc1 (configuration not stated) do in these assays?
BH1578 lux ind: inactive; MazEF act: inactive; BJeLR lethal: inactive

Results for O=C(NCCCN1CCOCC1)C1CCN(S(=O)(=O)c2cccc(C(F)(F)F)c2)CC1 ?
BH1578 lux ind: inactive; PfHsp40 rescue: inactive; MazEF act: inactive

How did O=C(CCNC(=O)C1CCN(S(=O)(=O)c2ccccc2)CC1)NCc1ccccc1Cl do in these assays?
BH1578 lux ind: inactive; 3CLpro inhibitor: inactive; PfHsp40 rescue: inactive; MazEF act: inactive; BJeLR lethal: inactive; VHR inh abs: inactive

Results for COc1cccc2c1C(=O)c1c(O)c3c(c(O)c1C2=O)C[C@](O)(C(C)=O)C[C@H]3O[C@@H]1C[C@@H](N)[C@@H](O)[C@@H](C)O1 ?
BH1578 lux ind: inactive; PfHsp40 rescue: inactive; MazEF act: inactive; BJeLR lethal: 68

Results for COc1cc(CC(=O)N2CCN(S(=O)(=O)c3ccc(C(C)C)cc3)CC2)cc(OC)c1OC ?
BH1578 lux ind: inactive; MazEF act: inactive

Results for CC(C)(C)c1ccc(S(=O)(=O)NC(=O)C2(C)CCN2C(=O)C2(c3ccc(Cl)cc3)CC2)cc1 (configuration not stated) ?
BH1578 lux ind: inactive

How did CCn1c(O)c(N=NC(=O)CNC(=O)Cc2ccccc2)c2ccccc21 do in these assays?
BH1578 lux ind: inactive; 3CLpro inhibitor: inactive; PfHsp40 rescue: inactive; MazEF act: inactive; BJeLR lethal: inactive; VHR inh abs: inactive

Results for COc1ccc(C2=NN(C(=O)CSC3=NN4CCCC(=O)N=C4S3)C(c3cccc(OC)c3OC)C2)cc1 (configuration not stated) ?
BH1578 lux ind: inactive; 3CLpro inhibitor: inactive; PfHsp40 rescue: inactive; MazEF act: inactive; BJeLR lethal: inactive; VHR inh abs: inactive

What do the screens show for `COc1ccc(CC(=O)Oc2cc(C)ccc2C)cc1`?
BH1578 lux ind: inactive; 3CLpro inhibitor: inactive; PfHsp40 rescue: inactive; MazEF act: inactive; BJeLR lethal: inactive; VHR inh abs: 58

What do the screens show for `C/C(Cl)=C/CSc1nnc2n(N)c(=O)c3ccccc3n12`?
BH1578 lux ind: 33; 3CLpro inhibitor: inactive; PfHsp40 rescue: inactive; MazEF act: inactive; BJeLR lethal: inactive; VHR inh abs: inactive

What do the screens show for `Cc1cccc(C(=O)N(Cc2nc3ccccc3c(=O)[nH]2)C2CCCCC2)c1`?
BH1578 lux ind: inactive; 3CLpro inhibitor: inactive; PfHsp40 rescue: inactive; MazEF act: inactive; BJeLR lethal: inactive; VHR inh abs: 52

High-throughput results deposited in PubChem by several laboratories.
